Test results: PubChem BioAssay AID1845225 (National Center for Advancing Translational Sciences (NCATS), 2023)
Inconclusive results are not listed. Calls of active or inactive are those of the source. Calls follow the shape of the dose curve; as a rule, active = well fitted curve in the direction sought with a large enough effect; inconclusive = small, poorly fitted or top-dose-only effect, or effect the other way, or another doubt; inactive = no such curve, though single readings can be large or run the other way.

Assay: Confirmatory redox qHTS assay for identification of artifact compounds.
Settings: Amplex Red/HRP redox cycling with DTT, fluorescence; series mostly up to 39 µM
In short: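 Amplex Red (25 uM final) and HRP (250 mU/mL final) in HBSS, compound 15 min, then 250 uM DTT final 30 min, room temperature, dark; fluorescence 525/598 nm, normalized to DMSO and 10 uM DA3003, Hill fitted.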

outcome, inactive:
Cc1cc(C)nc(NC(=S)N2CCN(c3ccc(F)c(F)c3F)CC2)c1
CCCCCCOc1ccc(CC(=O)O)cc1
Cc1ccc(-n2ncc(C(=O)N3CCN(c4ccccn4)CC3)c2C2CCN(C(=O)OC(C)(C)C)CC2)cc1C
COc1ccc(Cn2c(C(=O)O)c(CNC3CCCC3)c3ccc(C)cc32)cc1
CC(N)(C(=O)O)c1ccc(S(=O)(=O)O)cc1 (stereo not given)
COc1ccc(OC)c(NC(=O)Cn2c(=O)n(CC3CCCO3)c(=O)c3cc(OC)c(OC)cc32)c1 (stereo not given)
O=C(Nc1nnc(-c2ccccc2)s1)c1ccc(S(=O)(=O)N2CCCC2)cc1
Cc1cc(C)cc(NC(=O)CSc2cc(C)[nH]c(=O)n2)c1
O=C(Cn1nc2c(cc1=O)CCCC2)Nc1ccc(F)cc1F
CCOC(=O)C(=O)NCC(c1cccnc1)N1CCN(c2ccccc2)CC1 (stereo not given)
Cc1ccc(NS(=O)(=O)c2ccc3c(c2)CCN(C(=O)C(F)(F)F)C3)cc1C
C=C[C@@H]1C[C@@H](C=C)OP(=O)(O[C@@H](C=C)[C@@H](C)C(=O)OC)O1 (stereo not given in full)
COc1cc2nc(N3CCCCC3)nc(NC(C)C)c2cc1OC
COc1cc(O)c(C(CC(=O)N2CCCCC2)c2ccc(C)cc2)c(OC)c1 (stereo not given)
O=C(Nc1cc2c(cc1C(=O)c1ccccc1Cl)OCCO2)c1ccc(Br)cc1
Cc1cc(C)cc(-n2ccn(Cc3ccc(F)cc3)c(=O)c2=O)c1
Cc1ccc(C)c(C(=O)N2CCC(c3nc4c(nnn4Cc4ccccc4)c(=O)[nH]3)CC2)c1
COc1ccc(NC(=O)C(Cc2ccccc2)n2cccc2)c(OC)c1 (stereo not given)
Cc1ccc2c(c1)cc(C(=O)NCc1ccc(F)cc1)n2C
COc1ccccc1CNC(=O)CCC(=O)N1Cc2ccccc2Oc2ncccc21
CCCC(=O)O[C@]1(C(=O)COC(C)=O)CC[C@H]2[C@@H]3C[C@H](F)C4=CC(=O)C=C[C@]4(C)[C@@]3(F)[C@@H](O)C[C@@]21C
CNC(=O)c1ccc(Nc2nnc(-c3ccc(C)c(S(=O)(=O)N4CCOCC4)c3)c3ccccc23)cc1
Cc1ccc(CNC(=O)c2c(-c3ccccc3Cl)noc2C)o1
Cc1ccc(C)c(NC(=O)CC2NCCNC2=O)c1 (stereo not given)
CCCCCOC(=O)c1[nH]c2c(c1C)C(=O)CC(c1ccco1)C2 (stereo not given)
CCOc1ccc(Cn2c(=O)sc3ccccc32)cc1
CC(C)C[C@H](NC(=O)[C@@H](Cc1c[nH]c2ccccc12)NC(=O)[C@H](Cc1ccc(O)cc1)NC(=O)[C@H](CO)NC(=O)[C@H](Cc1c[nH]c2ccccc12)NC(=O)[C@H](Cc1cnc[nH]1)NC(=O)[C@@H]1CCC(=O)N1)C(=O)N[C@@H](CCCN=C(N)N)C(=O)N1CCC[C@H]1C(=O)NCC(N)=O
Cc1cccc(C)c1NC(=O)CCSCCc1ccccn1
Cc1cc(C(=O)N2CCN(c3cccc(Cl)c3)CC2)c2c(C)nn(-c3ccccc3Cl)c2n1
COc1cc2c(NC3CCN(C(C)C)CC3)nc(N3CCCN(C)CC3)nc2cc1OCCOCCN(C)C
O=C(CN1C(=O)CCn2nc(-c3ccccc3)cc21)NCc1ccc(Cl)cc1
COc1cccc(-c2nc(SCC(=O)Nc3ccc4c(c3)OCO4)c(-c3ccccc3)[nH]2)c1
CC1CCCCN1CCCNC(=O)Cn1ncc2c3ccccc3n(Cc3ccccc3)c2c1=O (stereo not given)
COc1ccc(S(=O)(=O)N(CCc2ccccc2)CC(=O)Nc2cc(Cl)ccc2C)cc1
CN(C)CCNC(=O)CN1C(=O)CCn2nc(-c3cn(C)c4ccccc34)cc21
CCOc1ccc2nc(N3CCC(C(=O)Nc4ccc(Br)cc4F)CC3)sc2c1
Cc1ccccc1S(=O)(=O)Nc1cnccc1C(=O)Nc1nc(-c2ccccc2)cs1
COc1ccc(Cn2c(SCc3ccc(C(=O)NC4CCCCC4)cc3)nc3ccncc32)cc1
COc1cc2c(NC3CCN(C)CC3)nc(N3CCCN(C)CC3)nc2cc1OCCCN(C)C
O=C(Nc1nnc(S(=O)(=O)N2CCCC2)s1)c1ccccc1Cl
